Source: PubChem BioAssay AID1865 (National Center for Advancing Translational Sciences (NCATS), 2009)
The whole screen tested about 280,000 compounds, of which about 540 (0.19%) were called active. Another 2% or so got no clear call; they are omitted. Only a selection was taken, and actives are over-represented in it overall. Values without a mark were called inactive. Calls come from the whole dose curve; as a rule, active = well fitted activation curve with a large enough effect; inconclusive = small, poorly fitted or top-dose-only effect; inactive = flat fitted curve, though single readings scatter.

Assay: Quantitative High-Throughput Screen for Regulators of Epigenetic Control; note: nearly all actives have a fitted effect of over 60% in size; for GFP activation: % of control where 0% means no effect
Conditions: murine LDR cells, GFP reporter derepression, 30 h; series mostly up to 53.9 µM; GFP activation: at the top concentration
Text: NIH Molecular Libraries Screening Centers Network [MLPCN] NIH Chemical Genomics Center [NCGC] MLSCN Grant: 1 X01 MH079860-01 Assay Provider: Elisabeth D. Martinez, University of Texas SW Medical Center NCGC Assay Overview: The Locus Derepression (LDR) assay detects the derepression or induction of a GFP reporter that is stably integrated in a genomic region of murine cells that is presumably silenced. Transcription of the GFP reporter is controlled by a CMV promoter, which normally is constitutively active. However, this cell line, termed LDR, was selected for lack of constitutive production of GFP. GFP production can be induced by incubating the cells with histone deacetylase or DNA methyltransferase inhibitors (Martinez et al., 2006). Compounds that derepress or induce this reporter locus are identified by enumerating GFP positive cells using a laser-scanning microplate cytometer (Auld et al., 2006). This assay was screened against the MLSMR earlier (AID 597; (Johnson et al., 2008) and has been rescreened here against the expanded collection.
NCGC Assay Protocol Summary: Three hundred LDR cells in 5 uL per well were dispensed into black, clear-bottom 1536-well plates. Twenty-three nL compound was transferred to the assay plate and cells were incubated 30 hours at 37 C. Medium was removed, cells were washed two times with PBS, and GFP-positive cells were enumerated as fluorescent objects between the sizes of 20 to 120 um width and depth using an Acumen Explorer. References Auld, DS, Johnson, RL, Zhang, YQ, Veith, H, Jadhav, A, Yasgar, A, Simeonov, A, Zheng, W, Martinez, ED, Westwick, JK, Austin, CP, Inglese, J (2006). Fluorescent protein-based cellular assays analyzed by laser-scanning microplate cytometry in 1536-well plate format. Methods Enzymol 414: 566-89. Johnson, RL, Huang, W, Jadhav, A, Austin, CP, Inglese, J, Martinez, ED (2008). A quantitative high-throughput screen identifies potential epigenetic modulators of gene expression. Anal Biochem 375: 237-48. Martinez, ED, Dull, AB, Beutler, JA, Hager, GL (2006). High-content fluorescence-based screening for epigenetic modulators. Methods Enzymol 414: 21-36.
Potency is the fitted concentration of half-maximal effect.

Row | SMILES | GFP activation | Potency
1 | Cc1cc(Cl)ccc1NC(=O)Cc1ccc(NC(=O)N2CCCCc3ccccc32)cc1 | 0% | –
2 | CCCCNc1ccc(-c2nc(-c3ccncc3)no2)cc1[N+](=O)[O-] | -2.85% | –
3 | COCCCNC(=O)c1ccc(NC(=O)c2nsc3ccccc23)cc1 | 2.2% | –
4 | COC(=O)c1scc(-c2ccc(C)cc2)c1S(=O)(=O)Nc1cc(Cl)c(OC)cc1OC | 0% | –
5 | CC(C)(C)c1ccc(OCC(=O)N2CCC(c3nc4ccccc4s3)CC2)cc1 | 0% | –
6 | COc1ccc(CCNc2ncnc3onc(-c4ccc(Cl)cc4)c23)c(OC)c1 | -0.432% | –
7 | O=C(CSc1oc(-c2ccco2)nc1S(=O)(=O)c1ccc(Cl)cc1)c1ccccc1 | -0.982% | –
8 | COc1cccc(C(=O)Nc2ccc(-c3cc(C(F)(F)F)nn3-c3ccccc3)cc2)c1 | 1.08% | –
9 | COc1ccc(CC(=O)N2CC(=O)Nc3ccc(Br)cc3C2c2ccc(F)cc2)cc1OC (stereo not drawn) | -6.76% | –
10 | CN(C)CCCn1c(-c2ccc(Cl)cc2)csc1=Nc1ccccc1 | 2.14% | –
11 | O=S(=O)(c1ccc2nc(NCc3ccccc3Cl)ccc2c1)N1CCCCC1 | -1.46% | –
12 | CCN1CCN(CCCNC(=O)c2cnn(-c3ccc(C)cc3C)c2C2CCN(C(=O)OC(C)(C)C)CC2)CC1 | 0% | –
13 | Cc1ccc2c(N)c(C(=O)c3ccccc3)sc2n1 | 0.0852% | –
14 | COc1ccc(C(C[N+](=O)[O-])n2nc(C)cc2C)cc1 (stereo not drawn) | – | 12.6 µM (active)
15 | Cc1ccc(CCNC(=O)Cn2c(-c3cccs3)cc3cc(F)ccc32)cc1 | -1.88% | –
16 | O=C(NCc1ccc2c(c1)CCN2C(=O)c1ccccc1)c1ccccc1 | -0.465% | –
17 | Cc1nn(C(C)C(=O)NCCc2ccccc2)c(=O)c2c1sc1ccccc12 (stereo not drawn) | 13.4% | –
18 | Clc1cccc(N=C2NN=C(c3ccc4c(c3)OCCO4)CS2)c1 | -7.25% | –
19 | CCNS(=O)(=O)c1ccc(NC(=O)CSc2nc(-c3ccco3)cc(C(F)(F)F)n2)cc1 | -0.962% | –
20 | Cc1oc(C)c2c(=O)cc(-c3ccc4c(c3)OCO4)cc(OC(=O)c3ccc(Cl)cc3)c12 | 1.85% | –
21 | CCC(C(=O)Nc1cccc(Cl)c1C)n1nc(-c2ccc(C)cc2)ccc1=O (stereo not drawn) | -5.49% | –
22 | CCOC(=O)c1c(C)[nH]c(CCC(=O)Nc2ccc(OC)c(OC)c2)c1C | -1.54% | –
23 | Cc1cc(C)cc(NS(=O)(=O)c2ccc(-c3cc(C)no3)s2)c1 | -0.833% | –
24 | CCOc1cc(C(=O)NCCc2csc3nc(-c4ccc(C)cc4)nn23)cc(OCC)c1OCC | -1.23% | –

Row | SMILES | GFP activation | Potency
25 | CCOc1ccc(CNCc2c(C(=O)O)c(C)n(Cc3cccc(OC)c3)c2C)cc1OC | -1.61% | –
26 | Cc1ccc(NC(=O)c2ccc(CN3CC(=O)N4CCCCC4C3=O)cc2)c(Cl)c1 (stereo not drawn) | -1.23% | –
27 | Cc1c(CNC(C)c2ccccc2)c(C(=O)O)c(C)n1Cc1c(F)cccc1Cl (stereo not drawn) | 0.98% | –
28 | CN(C)S(=O)(=O)c1cccc(NC(=S)NCc2ccc3c(c2)OCO3)c1 | 0.935% | –
29 | COc1ccc(-c2cn3nc(N4CCCC(C(=O)NCCCOC(C)C)C4)sc3n2)cc1 (stereo not drawn) | 1.23% | –
30 | O=C(CN1C2=NCCN2c2ccccc21)c1cccs1 | 0% | –
31 | O=C(NC1CCN(Cc2ccccc2)CC1)c1ccc(Cn2c(=O)c3ccccc3n(Cc3cccc(F)c3)c2=O)cc1 | -0.885% | –
32 | CN(C)c1ccnc2sc(C(=O)c3ccccc3)c(N)c12 | -2.99% | –
33 | Fc1ccc(-n2ncc3c(Nc4ccc(Oc5ccccc5)cc4)ncnc32)cc1 | 2.05% | –
34 | CCOC(=O)C(=Cc1ccccc1OC)C(=O)OCC | – | 22.4 µM (active)
35 | Cc1nc2sc(C(=O)c3ccccc3)c(N)c2c2c1CCCC2 | 0% | –
36 | CC(C)(C)c1ccc(C(=O)N2CCC(c3nc(-c4ccc(S(=O)(=O)N5CCCC5)cc4)no3)CC2)cc1 | 1.37% | –
37 | CC(=O)N1c2ccc(S(=O)(=O)N3CCCCCC3)cc2CC1C(=O)NCc1ccccc1C (stereo not drawn) | 14.2% | –
38 | COC(=O)c1ccc(C2C(C(=O)Nc3ccccc3)=C(C)Nc3nc4ccccc4n32)cc1 (stereo not drawn) | 0% | –
39 | CN(C)c1nc(=Nc2cccc(Cl)c2)ss1 | – | 1.12 µM (active)
40 | O=C(COc1ccc(Cl)cc1)N(Cc1ccco1)Cc1ccco1 | -1.6% | –
41 | COc1ccc2c(c1)c(=O)c(C(=O)c1ccccc1)cn2CC(=O)Nc1ccc2c(c1)OCCO2 | -0.734% | –
42 | COc1ccc(CCN2C(=O)c3oc4cc(C)cc(C)c4c(=O)c3C2c2ccccc2F)cc1OC (stereo not drawn) | -0.667% | –
43 | CC1=C(C(=O)N2CCN(c3cccc(C(F)(F)F)c3)CC2)C2(CCCCC2)OC1=O | 0% | –
44 | CCN1CCN(CCCNC(=O)c2ccc3c(c2)sc2nc(-c4ccc(OC)cc4)cn23)CC1 | 0% | –
45 | O=C(Nc1ccc2nc(SCC(=O)N3CCCc4ccccc43)sc2c1)c1ccc(F)cc1 | -3.23% | –
46 | CCOc1cc(-c2nnc(SCC(=O)NC3CCCC3)nc2-c2ccc(OC)c(OCC)c2)ccc1OC | 0.833% | –
47 | COc1ccc(-c2onc(C)c2C)cc1S(=O)(=O)NCCc1ccccc1 | -4.71% | –
48 | CS(=O)(=O)c1sc2nc(-c3ccccc3)cc(-c3ccccc3)c2c1N | 1.45% | –
